Source: PubChem
This is a sample that favours compounds with a hit; in the whole collection about 2.9% have one here.
SKN-1 block = C. elegans SKN-1 inhibition | inhibition, % at 21.8 µM | C. elegans VP596 Pgst-4::GFP/RFP ratio, acrylamide-induced, 24 h | 0.49% of 360,000 active;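 active = interference check ratio from 0.5 to 1.5 plus GFP to RFP signal ratio inhibition reaching or exceeding a fixed threshold, cut at about 30% in these data, passing the limit was not always enough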
PGE2 EP2 inh = inhibitors of human EP2 prostaglandin E2 receptor. AID 1422. inhibition, % at 25 µM. 0.52% of 260,000 active. P43116. C6 glioma cells expressing human EP2, cAMP TR-FRET; cells stimulated with saturating PGE2;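 active = percent inhibition above 40 after rounding to a whole number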;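 note: rat C6 glioma host cells with rolipram phosphodiesterase inhibitor present; the protocol text gives 20 µM as final concentration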
Target sequence (P43116 whole entry, looked up): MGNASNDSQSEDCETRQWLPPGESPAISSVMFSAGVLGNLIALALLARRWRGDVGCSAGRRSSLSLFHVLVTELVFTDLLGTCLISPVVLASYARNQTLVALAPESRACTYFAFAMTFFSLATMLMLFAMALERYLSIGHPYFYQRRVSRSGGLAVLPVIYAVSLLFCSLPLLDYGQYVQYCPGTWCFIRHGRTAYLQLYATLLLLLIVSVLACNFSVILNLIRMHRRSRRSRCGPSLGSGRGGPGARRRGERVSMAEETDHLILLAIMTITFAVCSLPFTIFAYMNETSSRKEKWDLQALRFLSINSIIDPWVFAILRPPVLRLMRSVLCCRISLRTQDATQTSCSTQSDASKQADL
NR1D1 modulator = Rev-erb alpha (human) modulation. activity, % at 10 µM. 0.79% of 370,000 active. Rev-erbα–FITC-DNA binding, fluorescence polarization, 90 min;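 active = activity above about 14%, limit read from the data; passing the limit was not always enough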;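 note: 0% = DMSO wells with 35 nM protein and 100% = DMSO wells with 750 nM protein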
RAM network inh = yeast RAM network inhibition; S. cerevisiae dse1pr::URA3 reporter, 5-FOA growth OD615, 2 d; analog-sensitive cbk1-as2 kinase mutant strain; AID 868; 1.8% of 190,000 active; inhibition, % at 50 µM;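 active = inhibition above a set limit, 3 SD over mean compound inhibition, cut at about 8.4% in these data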;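 note: 0% = DMSO-only wells with no growth and 100% = 10 µM 1-NA-PP1 full growth; inhibition rescues growth on 5-FOA so higher OD means more RAM inhibition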
PG9 binder = PG9 antibody binding by small molecule; AID 624416; inhibition, % at 6.7 µM; 0.43% of 360,000 active; TR-FRET gp120-PG9 antibody binding; in the data active = inhibition above about 8.5%
EP2 mod = modulates human prostaglandin E2 receptor EP2 signaling; P43116; EP2-expressing cells, cAMP HTRF FRET, PGE2 co-stimulation; induction, % at 25 µM; 0.83% of 260,000 active;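 active = compounds whose cAMP rise, as percent of the full-agonist control response, exceeds 60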;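 note: rat C6 glioma line stably carrying human EP2 under a CMV promoter; the protocol text gives 20 µM as final concentration; 100% = response of wells given 1 µM PGE2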
EP2 confirm = human EP2 receptor cAMP induction, negative in counter-screens; shares compounds with EP2 mod; C6 glioma EP2 cells, cAMP HTRF induction; plus low (about EC15) PGE2 agonist; calls only at 20 µM (by protocol); 47% of 1,300 active; AID 1080;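 active = cAMP induction above 50% in the main assay while under 30% in all four parallel counter assays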;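 note: rat C6 glioma cells stably expressing human EP2 receptor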
Numbers without * were called inactive; i = inactive; · = no result shown; + = active, no number; ! = a repeat was not active.

SMILES	SKN-1 block	PGE2 EP2 inh	NR1D1 modulator	RAM network inh	PG9 binder	EP2 mod	EP2 confirm
CCC1C/C(=C/c2ccco2)C(=O)/C(=C/c2ccco2)C1 (stereo not drawn)	·	8	·	4	·	68*	i
CC1=CC(C)(C)N(S(=O)(=O)c2ccc(C)cc2)c2cc(C)ccc21	1	13	4	6	2	70*	+
Cc1cc(-c2nn(-c3ccccc3)cc2/C=C2\SC(N)=NC2=O)ccc1OC(C)C	16	6	2	3	0	-8	·
O=C(Nc1ccccc1)/C(=C/c1ccccc1)c1ccccc1	9	11	0	4	0	78*	+
Cc1ccc(Cn2ccc(=O)c(OCc3c(Cl)cccc3Cl)c2C)cc1	-12	8	-2	-1	1	67*	+
Cc1cccc[n+]1CC(=O)/C=C1\N(C)c2ccccc2C1(C)C	51	10	-5	2	0	7	·
O=C(Nc1ccccc1C(F)(F)F)c1cc(S(=O)(=O)N2CCC3(CC2)OCCO3)ccc1F	-14	4	-2	3	0	14	·
CCn1nnnc1SCC(=O)Nc1cccc(C)n1	26	9	8	-1	-1	70*	i
CCCCOc1c(Br)cc(/C=N/O)cc1OCC	15	·	1	-2	2	66*	i
CC(=O)C1=C(O)C(=O)N(CCNCCO)C1c1ccccn1 (stereo not drawn)	·	12	·	·	·	10	·
Cc1nn(CC(=O)NC(C)(C)C)c(=O)c2cc3ccsc3n12	·	·	·	·	·	-12	·
CCS(=O)(=O)N1CC=C[C@@H]1C(=O)NCc1ccc(OC)cc1	·	8	·	·	·	-12	·
COc1ccc(OCCNc2cc(N3CCOCC3)ccc2[N+](=O)[O-])cc1	10	·	11	4	0	-14	·
COc1ccccc1CNc1cc(C)ccc1C	0	23	0	0	-1	66*	i
CCCn1c(=O)[nH]c(=O)c2c1nc(-c1ccccc1OC(F)F)n2CCOC	-4	2	-2	-1	1	84*	i
Cc1ccc(C(=O)Nc2ccccc2C(=O)NCc2ccccc2)cc1	15	2	·	8.6*	·	67*	i
CC1=C(C(=O)OCc2ccccc2)C(c2ccc(Cl)cc2Cl)NC(=O)N1CCCCCC(=O)O (stereo not drawn)	·	7	·	3	·	66*	i
OC(c1ccccc1)C1CN(Cc2ccccc2)CCC1(O)c1ccccc1 (stereo not drawn)	-2	11	4	1	-2	12	·
CCC1(CC)Cc2ccccc2-c2nc(NCCO)[nH]c(=O)c21	4	16	-4	2	-3	69*!	i
CC(C)n1c(Oc2ccc3c(c2)OCO3)nc2c1c(=O)n(C)c(=O)n2C	·	4	·	·	·	-17	·
Cc1cc(-c2cncnc2C2CCN(C(=O)C3(c4ccccc4F)CCCC3)CC2)on1	·	·	·	·	·	-25	·
CCOC(=O)c1ccc(CN(Cc2ccc(C)cc2)S(=O)(=O)c2cccc([N+](=O)[O-])c2)cc1	7	4	1	10*	-1	65*	i
COC(=O)[C@H]1CN(C(=O)CCn2nccc2C)C[C@@H]1c1ccc(F)cc1	·	·	·	·	·	-25	·
Cc1cc(O)ccc1C1(c2ccc(O)cc2C)OC(=O)c2ccccc21	-13	11	5	2	0	67*	i
COc1cc(-c2nc(-c3cccc(C)c3)no2)cc(OC)c1OC	4	16	-2	5	1	61*	i
SMILES	SKN-1 block	PGE2 EP2 inh	NR1D1 modulator	RAM network inh	PG9 binder	EP2 mod	EP2 confirm
CCOC(=O)c1c(-c2ccc(C)o2)csc1NC(=O)CN1CCCCC1	15	4	-7	0	-1	66*	i
Cc1ccc(NC(=O)c2cc(S(=O)(=O)NCCc3ccccc3)ccc2F)cc1Cl	-12	4	8	5	0	-20	·
O=C(CSCc1c(Cl)cccc1Cl)Nc1ccccc1-c1ccccc1	1	6	21	8	0	75*	i
CCCCCNc1nc(-c2ccccc2)nc(-n2ccnc2)n1	7	14	0	3	0	16	·
O=C(Cc1ccc(Cl)cc1)Nc1ccccc1Sc1ccccc1	12	3	6	0	1	75*	+
Cc1cccc(-c2nc(=S)c3c(n2Cc2ccco2)CCCC3)c1	17	7	2	7	2	66*	i
Cc1ccccc1S(=O)(=O)c1c(C)cc(C)n(CC(C)C)c1=O	-8	9	0	0	1	70*	+
CCOc1ccc(NC(=O)CN2CCC(n3cnc4cccnc43)CC2)cc1	·	·	·	·	·	16	·
CC1CCCC(C)N1C(=O)CSc1ncccc1-c1nc2ccccc2[nH]1 (stereo not drawn)	·	5	·	·	·	18	·
COCCNc1ncc([N+](=O)[O-])c(NCCOC)n1	·	8	·	·	·	-15	·
CCOC(=O)C1=C(N)N2C(=O)C(C)SC2=C(C(=O)OC)C1c1ccccc1OC (stereo not drawn)	13	7	-2	0	-3	88*	+
COC(=O)/C=c1/sc2nc3ccccc3n2c1=O	-5	11	3	1	2	11	·
COc1ccc(/C(O)=C2/C(=O)C(=O)N(Cc3cccnc3)C2c2ccccn2)cc1 (stereo not drawn)	-8	10	1	-1	3	22	·
CCOC(=O)c1c(NC(=O)c2cccs2)sc2c1CCCC2	-1	18	1	4	0	56	i
C=CCOc1ccc(NC(=O)C2CC(=O)N(c3ccccc3C)C2)cc1 (stereo not drawn)	·	9	·	·	·	-38	·
O=C(NCc1ccco1)C(c1cccs1)N(C(=O)Cc1cccs1)c1ccccc1 (stereo not drawn)	-17	9	4	4	0	83*	i
CCCCNc1nc(N(C)c2ccccc2)nc(-n2ccnc2)n1	-7	2	6	0	-1	77*	+
COc1ccccc1C1(O)CCN(Cc2ccc(-n3ccnc3C)cc2)CC1	·	10	·	·	·	-22	·
CCOC(=O)CCc1c(C)c(C#N)c2nc3ccccc3n2c1-n1ccnc1C	-22	5	-2	1	0	10	·
COc1ccc(OC)c2c1sc(=NC(=O)C1CC1)n2C	6	12	4	·	1	3	·
CCOP(=O)(OCC)c1nc(-c2cccc3ccccc23)oc1N1CCCCC1	7	7	-1	-1	1	69*	+
CCOC(=O)C1=C(C)NC(C)=C(C(=O)OC)C1c1cccc(Cl)c1Cl (stereo not drawn)	13	9	-1	1	-1	65*!	i
Cc1cc2ccccc2n1CCNC(=O)C(C)(C)C	44	9	-6	3	-2	-18	·
